According to PubChem BioAssay AID1209 (Sanford-Burnham Center for Chemical Genomics, 2008):
Among all 190,000 compounds or so, about 810 (0.43%) were called active. Rule as the data show it: active = inhibition above about 50%; inactive = the rest. Many of the other results were omitted from the sample, so actives are more common in it than they were.

Biological target: Mannose-6-phosphate isomerase (Homo sapiens) (UniProt P34949)
Assay: inhibitors of human PMI, primary screen, biochemical, fluorescence intensity, coupled assay (AID 1209);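 also: plate controls were DMSO vehicle for no effect and wells lacking substrate for full effect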
Conditions: purified PMI enzyme, at 20 µM, hits give high values

Mannose-6-phosphate isomerase (Homo sapiens), sequence (P34949 whole entry, looked up): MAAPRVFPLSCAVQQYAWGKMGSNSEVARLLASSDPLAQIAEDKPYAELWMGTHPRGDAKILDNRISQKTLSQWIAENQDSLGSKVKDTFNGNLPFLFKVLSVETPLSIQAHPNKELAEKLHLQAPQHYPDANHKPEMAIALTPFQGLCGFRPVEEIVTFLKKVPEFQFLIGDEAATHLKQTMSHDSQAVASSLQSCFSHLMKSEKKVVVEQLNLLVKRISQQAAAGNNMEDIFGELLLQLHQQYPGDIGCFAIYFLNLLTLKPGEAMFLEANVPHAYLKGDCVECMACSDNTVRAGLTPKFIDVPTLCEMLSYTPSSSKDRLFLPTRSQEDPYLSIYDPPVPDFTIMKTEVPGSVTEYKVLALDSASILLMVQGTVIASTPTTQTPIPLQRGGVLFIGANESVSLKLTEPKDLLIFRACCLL

Row | SMILES | inhibition
1 | CC1CCN(C(=O)c2ccc(SCc3ccccc3F)c([N+](=O)[O-])c2)CC1 | 20% (inactive)
2 | CCN1C(=O)C(F)(CC)C(=O)c2ccccc21 (stereo not drawn) | 2.2% (inactive)
3 | Cc1ccc(N2C(=O)NC(C(F)(F)F)(C(F)(F)F)C3=C2CC(C)(C)CC3=O)cc1 | 2.1% (inactive)
4 | COc1ccc(C(=O)NC(=S)NCC2CCCO2)cc1 (stereo not drawn) | 2.8% (inactive)
5 | COCCn1c(SCCN2CCCCC2)nc2ccccc2c1=O | 3.5% (inactive)
6 | CCOC(=O)N1CCN(c2cc(N(C)CCO)c([N+](=O)[O-])c3nonc23)CC1 | 20.8% (inactive)
7 | CCN1CCN(S(=O)(=O)c2cc(OCC(=O)NC3CCCCC3)c(C)cc2Cl)CC1 | 11.7% (inactive)
8 | COc1ccccc1N1CCN(CCCCOc2cccc3ccccc23)CC1 | -10.7% (inactive)
9 | Cc1cc2nn(-c3cccc4ccccc34)nc2cc1N | 77.5% (active)
10 | CCOc1ccc(-c2nn[nH]n2)cc1OCC | -5.5% (inactive)
11 | CCCCN=C1C([N+](=O)[O-])=CC=C2C1=NC1(CCCCC1)N2O | 31.3% (inactive)
12 | CC(=O)c1c(C)oc2c1C(=O)c1ccccc1C2=O | 0.2% (inactive)
13 | O=c1c2c([nH]c3ccc(Br)cc13)CCCC2 | -15.1% (inactive)
14 | O=C(CSCC(=O)N1CCOCC1)Nc1ccccc1 | -11.1% (inactive)
15 | COC(=O)C1=C(C)N(Cc2ccco2)C(=O)/C1=C\c1ccc(N(C)C)cc1 | 63.9% (active)
16 | CCN(CC)CCCOC(=O)C1(c2ccccc2)CCCC1 | -3.2% (inactive)
17 | O=C(Nc1ccccc1N1CCOCC1)c1cc(-c2ccncc2)nc2ccccc12 | 4.3% (inactive)

Row | SMILES | inhibition
18 | COc1ccccc1-c1nn2c(C3COc4ccccc4O3)nnc2s1 (stereo not drawn) | 57.6% (active)
19 | C/C(N)=C(/C#N)C(=O)CSc1nn(-c2ccc(Cl)cc2)c(=S)s1 | 5.6% (inactive)
20 | O=C(Nc1nc(-c2cccs2)cs1)c1cc2ccccc2oc1=O | -3.3% (inactive)
21 | Oc1cccc(/C=N/NC(=S)Nc2cccnc2)c1O | 55.6% (active)
22 | CC(C)(C)C1=CC(=O)C(=O)C(C(C)(C)C)=C1 | 61.2% (active)
23 | O=C(NC(Nc1ncccn1)C(=O)c1ccccc1)c1ccccc1 (stereo not drawn) | -2% (inactive)
24 | COc1ccc(CNc2cc(NCCCO)c([N+](=O)[O-])c3nonc23)cc1 | 52.3% (active)
25 | CC1CCN(C(=O)CSc2nnc(CSc3ncccn3)n2C)CC1 | -8.9% (inactive)
26 | CCn1c(SCC(=O)N/N=C/c2ccc(OC)c(OC)c2)nc2ccccc21 | 8.4% (inactive)
27 | CCOC(=O)CSc1nc2sccc2c(=O)[nH]1 | 2.3% (inactive)
28 | Cc1ccc(-n2c(=S)[nH]c3sc4c(c3c2=O)CCc2ccccc2-4)cc1 | 10.4% (inactive)
29 | O=C(C1CCN(S(=O)(=O)c2cccc3cccnc23)CC1)N1CCN(c2ccccc2)CC1 | 13.6% (inactive)
30 | O=C(CN1CCN(c2ccc(F)cc2)CC1)Nc1ccc(-n2cnnn2)cc1 | 3.3% (inactive)
31 | N=C1C(c2ccccc2)=C(O)CN1c1cccc(S(N)(=O)=O)c1 | 10.1% (inactive)
32 | CCS(=O)(=O)c1ccc(O)c(NC(=O)COc2ccc(OC)cc2)c1 | 9.9% (inactive)
33 | CCCCN1C(=O)Cc2c1nc(N)c1c(N)nc(N(CCC)CCC)c(C#N)c21 | 21.8% (inactive)
